Data: PubChem BioAssay (NCATS)
Results filed as inconclusive are left out. Where a call stands in place of a potency, no number is given. A number with no mark means an inactive call. Calls of active or inactive are those of the source. Unless noted, the call rests on the fitted dose curve; in most records, active means well fitted curve in the direction sought with a large enough effect; inconclusive means small, poorly fitted or top-dose-only effect, or another doubt; inactive means no such curve, though single readings can be large; an effect the other way counts as inactive or inconclusive.

Assays:
[1] = qHTS to identify inhibitors of the type 1 interferon - major histocompatibility complex class I in skeletal muscle: primary screen against the NCATS Pharmaceutical Collection (AID 1347407);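 further: luminescence of HiBiT knocked into endogenous HLA-B as interferon-induced MHC class I level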
Procedure, shortened: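 Cells were seeded with 4 ng/ml IFN-beta, incubated 1 h, then dosed with compounds over eight 1:5 steps up to 46 uM final. After 24 h at 37 C, HiBiT lytic reagent was added and luminescence read after 10 min lysis in the dark.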

[2] = biological target: Protein phosphatase 1D (Homo sapiens) (UniProt O15297); assay: RapidFire Mass Spectrometry qHTS Assay for Modulators of WT P53-Induced Phosphatase 1 (WIP1) (AID 1347424);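 further: amount of dephosphorylated VEPPL-S-QETFS peptide product formed by WIP1; series mostly up to about 63 µM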
Procedure, shortened: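 WIP1 (10 nM final) was preincubated 1 h at room temperature with compounds in Tris-HCl pH 7.5, 30 mM MgCl2, TCEP, EGTA, BSA; 2 uM VEPPL-pS-QETFS phosphopeptide was added for 5 min, quenched with formic acid, and dephosphorylated product quantified by RapidFire MS.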

[3] = biological target: Protein phosphatase 1D (Homo sapiens) (UniProt O15297); assay: Rhodamine-PBP qHTS Assay for Modulators of WT P53-Induced Phosphatase 1 (WIP1) (AID 1347425)
Procedure, shortened: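 5 nM WIP1 + 10 uM Rh-PBP, 50 mM Tris pH 7.5, 30 mM MgCl2, 1 mM TCEP, 0.1 mM EGTA, BSA; cpds pinned, 1 hr RT; + 10 uM phosphopeptide; fluorescence 1-min reads x 11 min; delta = f1 - f0.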

[4] = Primary qHTS for inhibitors of La Crosse Virus (LACV) - induced cell death in SH-SY5Y cells (AID 1508616);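 further: top concentration of the series differs between compounds; higher means more rescue of cells from virus-induced death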
Procedure, shortened: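 SH-SY5Y cells (6000/well) plated 24 h, then given compounds by pin transfer and LACV at 0.01 MOI for 6 days at 37C. Viability measured by ATPLite luminescence, normalized to infected DMSO and uninfected DMSO.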

[5] = biological target: Calcium and integrin-binding protein 1 (Homo sapiens) (UniProt Q99828); assay: Primary qHTS for Identification of Calcium Integrin Binding Protein 1 (CIB1) Competitor (AID 1508620);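 further: GST tagged CIB1 binding a fluorescein labelled alphaIIb integrin peptide tracer; top concentration of the series differs between compounds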
Procedure, shortened: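 Fluorescence polarization competition: CIB1-GST (1 uM final) preincubated with compound 15 min at room temperature, then FITC-labeled alphaIIb peptide (100 nM final) added for another 15 min. Polarization read at Ex 480/Em 540.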

[6] = A High-Content qHTS Against Drug Library for the Identification of Small Molecules that Inhibit DYT1 Early Onset Primary Dystonia-Associated Cell Pathology (AID 1645839; calls by dose curve; further: series mostly up to about 46 µM)
Procedure, shortened: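 Readout: %pathology, the punctate EGFP-TorsinA distribution from imaging, as the primary channel and cell count as the toxicity counterscreen. HEK293 Flp-In cells expressing delE TorsinA were induced with tetracycline and treated with compound for 48 h.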

[7] = biological target: Cytochrome P450 2D6 (Homo sapiens) (UniProt P10635); assay: Cytochrome P450 family 2 subfamily D member 6 (CYP2D6) small molecule antagonists: luciferase biochemical (cell-free) qHTS assay (AID 1645840; active means well fitted curve in the direction sought with a large enough effect in the repeat runs; an effect the other way counts as inactive or inconclusive; further: nearly all actives have a fitted effect of over 55% in size; further: potency means the concentration at half of the fitted maximal effect)
Procedure, shortened: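 P450-Glo luminescent screen: recombinant CYP2D6 enzyme–proluciferin substrate mix preincubated with compound 10 min at room temperature, then NADPH regeneration added for 1 h at room temperature. Detection reagent added for 20 min; luciferin light read as relative luminescence units.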

[8] = biological target: Cytochrome P450 3A4 (Homo sapiens) (UniProt P08684); assay: Cytochrome P450 family 3 subfamily A member 4 (CYP3A4) small molecule antagonists: luciferase qHTS assay (AID 1645841; active means well fitted curve in the direction sought with a large enough effect in the repeat runs; an effect the other way counts as inactive or inconclusive; further: nearly all actives have a fitted effect of over 45% in size; further: potency means the concentration at half of the fitted maximal effect)
Procedure, shortened: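 P450-Glo CYP3A4 enzyme with proluciferin substrate was preincubated with DMSO-dissolved compounds for 10 min at room temperature. NADPH regeneration solution started a 1 h reaction. Detection reagent stopped it, and luminescence was read after 20 min.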

[9] = biological target: Cytochrome P450 2C9 (Homo sapiens) (UniProt P11712); assay: Cytochrome P450 family 2 subfamily C member 9 (CYP2C9) small molecule antagonists: luciferase biochemical (cell-free) qHTS assay (AID 1645842; active means well fitted curve in the direction sought with a large enough effect in the repeat runs; an effect the other way counts as inactive or inconclusive; further: nearly all actives have a fitted effect of over 55% in size; further: potency means the concentration at half of the fitted maximal effect)
Procedure, shortened: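 Luminescence, after 20 min with luciferin detection reagent, reflected CYP2C9 turnover during a 1 h NADPH-driven reaction at 37C. Enzyme-substrate mix contained 0.4% bovine serum albumin and was preincubated with compound 10 min at room temperature.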

Chain of Calcium and integrin-binding protein 1 (Homo sapiens) (Q99828 whole entry, looked up): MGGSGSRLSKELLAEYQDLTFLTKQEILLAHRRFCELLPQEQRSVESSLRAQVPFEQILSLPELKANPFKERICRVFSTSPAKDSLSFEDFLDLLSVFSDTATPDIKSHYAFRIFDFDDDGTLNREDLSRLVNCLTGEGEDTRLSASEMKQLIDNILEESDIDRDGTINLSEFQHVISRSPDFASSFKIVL
Chain of Cytochrome P450 2C9 (Homo sapiens) (P11712 whole entry, looked up): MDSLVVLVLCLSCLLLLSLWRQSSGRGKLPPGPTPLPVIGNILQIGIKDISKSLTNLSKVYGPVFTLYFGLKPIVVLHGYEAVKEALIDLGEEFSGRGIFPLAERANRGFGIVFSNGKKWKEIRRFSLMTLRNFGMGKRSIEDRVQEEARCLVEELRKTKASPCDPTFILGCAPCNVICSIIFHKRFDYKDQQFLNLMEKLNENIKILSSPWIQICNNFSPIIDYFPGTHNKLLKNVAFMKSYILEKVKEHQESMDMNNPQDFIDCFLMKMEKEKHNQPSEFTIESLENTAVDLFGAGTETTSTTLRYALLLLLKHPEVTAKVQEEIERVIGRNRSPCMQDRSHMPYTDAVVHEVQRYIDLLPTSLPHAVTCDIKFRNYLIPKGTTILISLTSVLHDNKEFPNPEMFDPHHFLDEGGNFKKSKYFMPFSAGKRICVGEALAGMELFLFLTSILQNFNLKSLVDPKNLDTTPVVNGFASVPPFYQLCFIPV
Chain of Cytochrome P450 2D6 (Homo sapiens) (P10635 whole entry, looked up): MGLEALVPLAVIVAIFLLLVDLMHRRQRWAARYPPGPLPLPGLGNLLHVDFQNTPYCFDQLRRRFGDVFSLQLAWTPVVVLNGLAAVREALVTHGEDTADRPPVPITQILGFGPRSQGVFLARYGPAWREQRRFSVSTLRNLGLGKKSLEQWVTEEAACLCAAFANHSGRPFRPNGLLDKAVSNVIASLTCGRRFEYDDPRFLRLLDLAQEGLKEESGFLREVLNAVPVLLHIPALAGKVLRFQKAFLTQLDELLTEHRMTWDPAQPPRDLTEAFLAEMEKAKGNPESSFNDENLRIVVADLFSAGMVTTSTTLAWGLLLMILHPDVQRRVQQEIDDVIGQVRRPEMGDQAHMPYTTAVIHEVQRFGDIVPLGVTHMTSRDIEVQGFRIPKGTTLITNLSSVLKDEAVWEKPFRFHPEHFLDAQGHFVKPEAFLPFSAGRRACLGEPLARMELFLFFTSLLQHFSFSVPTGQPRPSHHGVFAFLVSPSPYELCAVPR
Chain of Protein phosphatase 1D (Homo sapiens) (O15297 whole entry, looked up): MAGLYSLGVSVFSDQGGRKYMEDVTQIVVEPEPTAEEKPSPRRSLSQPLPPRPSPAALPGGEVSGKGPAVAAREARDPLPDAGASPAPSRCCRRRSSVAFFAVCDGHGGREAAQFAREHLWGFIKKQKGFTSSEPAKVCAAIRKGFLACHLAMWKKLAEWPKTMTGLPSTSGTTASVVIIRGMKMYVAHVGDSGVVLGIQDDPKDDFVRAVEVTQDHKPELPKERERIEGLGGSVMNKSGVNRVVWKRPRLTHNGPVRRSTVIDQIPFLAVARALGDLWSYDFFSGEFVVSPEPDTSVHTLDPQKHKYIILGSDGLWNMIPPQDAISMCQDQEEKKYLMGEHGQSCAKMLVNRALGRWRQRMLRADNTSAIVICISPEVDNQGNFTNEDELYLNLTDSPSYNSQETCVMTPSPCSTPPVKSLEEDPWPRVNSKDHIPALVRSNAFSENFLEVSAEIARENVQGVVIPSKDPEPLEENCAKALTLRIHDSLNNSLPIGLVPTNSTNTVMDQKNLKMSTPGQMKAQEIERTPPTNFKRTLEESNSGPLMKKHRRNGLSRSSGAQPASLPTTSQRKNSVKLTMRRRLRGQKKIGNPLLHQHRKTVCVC
Chain of Cytochrome P450 3A4 (Homo sapiens) (P08684 whole entry, looked up): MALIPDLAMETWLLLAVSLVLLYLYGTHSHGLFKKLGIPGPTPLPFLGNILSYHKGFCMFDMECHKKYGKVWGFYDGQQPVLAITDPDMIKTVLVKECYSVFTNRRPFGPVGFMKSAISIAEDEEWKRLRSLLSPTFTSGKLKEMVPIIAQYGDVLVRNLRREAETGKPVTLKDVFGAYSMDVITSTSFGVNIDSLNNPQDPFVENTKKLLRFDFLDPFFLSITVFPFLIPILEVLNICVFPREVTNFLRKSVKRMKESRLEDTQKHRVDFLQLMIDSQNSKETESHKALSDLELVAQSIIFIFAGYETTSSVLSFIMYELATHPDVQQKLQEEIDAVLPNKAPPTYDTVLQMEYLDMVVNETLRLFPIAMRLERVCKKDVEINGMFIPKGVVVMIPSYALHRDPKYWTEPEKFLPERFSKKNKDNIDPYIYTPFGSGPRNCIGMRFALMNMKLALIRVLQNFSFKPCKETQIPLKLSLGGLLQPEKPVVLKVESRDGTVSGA

c1ccc2c(c1)CCc1ccccc1N2
Potency [1]: inactive | Potency [2]: inactive | outcome [3]: inactive | outcome [4]: inactive | Potency [5]: inactive | Potency [6]: inactive

NC(=O)NC1N=C([O][Al])NC1=O (centres undefined)
Potency [1]: inactive | Potency [2]: inactive | outcome [3]: inactive | outcome [4]: inactive | Potency [5]: inactive | Potency [6]: inactive | Potency [7]: 13.8 µM (active) | Potency [8]: 5.49 µM (active) | Potency [9]: inactive

O=C(Oc1ccccc1)c1cccc(C(=O)Oc2ccccc2)c1
Potency [1]: inactive | Potency [2]: inactive | outcome [3]: inactive | outcome [4]: inactive | Potency [5]: inactive | Potency [6]: inactive | Potency [7]: 30.7 µM (active) | Potency [9]: 6.48 µM (active)

Cc1ccc(O)cc1
Potency [1]: inactive | Potency [2]: inactive | outcome [3]: inactive | outcome [4]: inactive | Potency [5]: inactive | Potency [6]: inactive

O=C(c1ccccc1)c1ccccc1
Potency [1]: inactive | Potency [2]: inactive | outcome [3]: inactive | outcome [4]: inactive | Potency [5]: inactive | Potency [6]: inactive

O=C(O)CCCC[C@@H]1SC[C@@H]2NC(=O)N[C@@H]21
Potency [1]: inactive | Potency [2]: inactive | outcome [3]: inactive | outcome [4]: inactive | Potency [5]: inactive | Potency [6]: inactive | Potency [7]: inactive

Nc1ccc(C(=O)N2CC3CC(CN(Cc4ccccc4)C3)C2)cc1
Potency [1]: inactive | Potency [2]: inactive | outcome [3]: inactive | outcome [4]: inactive | Potency [5]: inactive | Potency [6]: inactive

CN(C)[C@@H]1C(=O)C(C(N)=O)=C(O)[C@@]2(O)C(=O)C3=C(O)c4c(O)cccc4C[C@H]3C[C@@H]12
Potency [1]: inactive | Potency [2]: inactive | outcome [3]: inactive | outcome [4]: inactive | Potency [5]: inactive | Potency [6]: inactive | Potency [7]: inactive | Potency [8]: inactive | Potency [9]: inactive

O=C(CCOCCOCCOCCOCCC(=O)Nc1c(I)cc(I)c(C(=O)O)c1I)Nc1c(I)cc(I)c(C(=O)O)c1I
Potency [1]: inactive | Potency [2]: inactive | outcome [3]: inactive | outcome [4]: inactive | Potency [5]: inactive | Potency [6]: inactive | Potency [7]: inactive | Potency [8]: inactive | Potency [9]: inactive

CC(NN)c1ccccc1 (centres undefined)
Potency [1]: inactive | Potency [2]: inactive | outcome [3]: inactive | outcome [4]: inactive | Potency [5]: inactive | Potency [6]: inactive

Cc1ccc(-c2ccccc2C#N)cc1
Potency [1]: inactive | Potency [2]: inactive | outcome [3]: inactive | outcome [4]: inactive | Potency [5]: inactive | Potency [6]: inactive | Potency [7]: inactive

CC(C)(C)C(=O)OCOC(=O)C1N2C(=O)CC2S(=O)(=O)C1(C)C (centres undefined)
Potency [1]: inactive | Potency [2]: inactive | outcome [3]: inactive | outcome [4]: inactive | Potency [5]: inactive | Potency [6]: inactive | Potency [7]: inactive

CC(=O)O[C@@H]1C(=O)O[C@@H]2[C@H]1OC(=O)[C@@H]2OC(C)=O
Potency [1]: inactive | Potency [2]: inactive | outcome [3]: inactive | outcome [4]: inactive | Potency [5]: inactive | Potency [6]: inactive | Potency [7]: inactive | Potency [9]: inactive
